Test results: PubChem BioAssay (EPA / NIEHS)
The source made the active and inactive calls. Rule for the calls: active = hit-call score of the fitted dose curve at least 0.9, where 1 is the maximum; inactive = score below 0.9.

Legend:
Conditions in all cases: mRNA level, 48 h; actives raise or lower the signal
[1] = read-out: Heat shock 70 kDa protein 1 (HSPA1A), gene 3303; test: LTEA_HepaRG_HSPA1A: Life Technologies and Expression Analysis (LTEA) Assay for Heat shock 70 kDa protein 1 (HSPA1A) using HepaRG (AID 2283502)
Procedure, shortened: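 Differentiated human HepaRG cells in serum-free induction medium were exposed in duplicate for 48 h to eight concentrations (top 100 uM, half-log steps, 0.5% DMSO). HSPA1A mRNA was quantified by qRT-PCR, normalized to ACTB, GAPDH and POLR2A, and fitted bidirectionally against DMSO.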

[2] = read-out: Hypoxia-inducible factor 1-alpha (Homo sapiens) (UniProt Q16665); test: LTEA_HepaRG_HIF1A: Life Technologies and Expression Analysis (LTEA) Assay for Hypoxia-inducible factor 1 (HIF1A) Trancription factor using HepaRG (AID 2283503)
Procedure, shortened: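 HepaRG, 48 h exposure, 8-pt half-log series from 100 uM, 0.5% DMSO vehicle, duplicates. Readout: HIF1A transcript by qRT-PCR (Fluidigm array), housekeeping-normalised. Bidirectional curve fit vs DMSO baseline.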

[3] = read-out: 3-Hydroxy-3-Methylglutaryl-CoA Synthase 2 (HMGCS2), HMGCS2 (gene 3158); test: LTEA_HepaRG_HMGCS2: Life Technologies and Expression Analysis (LTEA) Assay for 3-Hydroxy-3-Methylglutaryl-CoA Synthase 2 (HMGCS2) using HepaRG (AID 2283504)
Procedure, shortened: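 Human HepaRG cells in serum-free induction medium were exposed in duplicate for 48 h to 8-point half-log series from 100 uM top in 0.5% DMSO. HMGCS2 mRNA measured by TaqMan qRT-PCR, normalised to ACTB, GAPDH, POLR2A; bidirectional fit versus DMSO.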

[4] = read-out: HGF (gene 3082); test: LTEA_HepaRG_HGF: Life Technologies and Expression Analysis (LTEA) Assay for Hepatocyte Growth Facto (HGF) using HepaRG (AID 2283505)
Procedure, shortened: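 Differentiated HepaRG cells in serum-free induction medium exposed 48 h in duplicate, 8 half-log concentrations from 100 uM in 0.5% DMSO. HGF mRNA by qRT-PCR, normalised to ACTB, GAPDH, POLR2A; bidirectional fitting.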

[5] = read-out: Insulin Like Growth Factor 1 (IGF1), IGF1 (gene 3479); test: LTEA_HepaRG_IGF1: Life Technologies and Expression Analysis (LTEA) Assay for Insulin Like Growth Factor 1 (IGF1) using HepaRG (AID 2283506)
Procedure, shortened: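 Differentiated human HepaRG cells were dosed for 48 h in serum-free induction medium with 0.5% DMSO, eight half-log concentrations up to 100 uM, in duplicate. IGF1 mRNA was quantified by qRT-PCR normalized to ACTB, GAPDH, POLR2A; bidirectional fitting versus DMSO.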

[6] = read-out: Intercellular Adhesion Molecule 1 (ICAM1), ICAM1 (gene 3383); test: LTEA_HepaRG_ICAM1: Life Technologies and Expression Analysis (LTEA) Assay for Intercellular Adhesion Molecule 1 (ICAM1) using HepaRG (AID 2283507)
Procedure, shortened: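 Differentiated human HepaRG cells in serum-free induction medium exposed 48 h in duplicate to 8 half-log concentrations (top 100 uM, 0.5% DMSO). ICAM1 mRNA quantified by TaqMan qRT-PCR, normalized to ACTB, GAPDH and POLR2A; bidirectional fitting versus DMSO.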

[7] = read-out: Insulin-like growth factor-binding protein 1 (IGFBP1), IGFBP1 (gene 3484); test: LTEA_HepaRG_IGFBP1: Life Technologies and Expression Analysis (LTEA) Assay for Insulin-like growth factor-binding protein 1 (IGFBP1) using HepaRG (AID 2283508)
Procedure, shortened: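 HepaRG cells, plated 48 h then switched to serum-free induction medium, exposed in duplicate for 48 h to 8-point half-log series from 100 uM in 0.5% DMSO. mRNA measured by qRT-PCR, normalized to ACTB/GAPDH/POLR2A; bidirectional fit versus DMSO.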

[8] = read-out: Interleukin 6 (IL6), IL6 (gene 3569); test: LTEA_HepaRG_IL6: Life Technologies and Expression Analysis (LTEA) Assay for Interleukin 6 (IL6) using HepaRG (AID 2283509)
Procedure, shortened: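 HepaRG, ~100,000 cells/well, 48 h pre-culture; serum-free induction medium; cmpd 8-pt half-log from 100 uM, 0.5% DMSO, duplicate, 48 h. Lysis in RLT, TaqMan qRT-PCR; gain or loss vs DMSO.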

[9] = read-out: Interleukin 6 Receptor (IL6R), IL6R (gene 3570); test: LTEA_HepaRG_IL6R: Life Technologies and Expression Analysis (LTEA) Assay for Interleukin 6 Receptor (IL6R) using HepaRG (AID 2283510)
Procedure, shortened: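 Differentiated human HepaRG cells, plated 48 h then switched to serum-free induction medium, were dosed in duplicate for 48 h at eight half-log concentrations up to 100 uM in 0.5% DMSO. IL6R mRNA quantified by qRT-PCR, normalized to ACTB/GAPDH/POLR2A; bidirectional fit versus DMSO.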

[10] = read-out: Keratin 19 (KRT19), KRT19 (gene 3880); test: LTEA_HepaRG_KRT19: Life Technologies and Expression Analysis (LTEA) Assay for Keratin 19 (KRT19) using HepaRG (AID 2283512)
Procedure, shortened: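 Differentiated HepaRG cells in serum-free induction medium, exposed 48 h in duplicate to 8 half-log concentrations up to 100 uM in 0.5% DMSO. KRT19 mRNA by qRT-PCR, normalized to ACTB, GAPDH, POLR2A; bidirectional fit vs DMSO.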

[11] = read-out: JUN Transcription Factor, JUN (gene 3725); test: LTEA_HepaRG_JUN: Life Technologies and Expression Analysis (LTEA) Assay for JUN Transcription Factor using HepaRG (AID 2283513)
Procedure, shortened: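 Differentiated HepaRG cells were exposed to chemicals for 48 h in serum-free induction medium, 8 concentrations from 100 uM in half-log steps, 0.5% DMSO vehicle, in duplicate. JUN mRNA was quantified by TaqMan qRT-PCR, normalized to ACTB, GAPDH, POLR2A.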

[12] = read-out: Lipase C (LIPC), LIPC (gene 3990); test: LTEA_HepaRG_LIPC: Life Technologies and Expression Analysis (LTEA) Assay for Lipase C (LIPC) using HepaRG (AID 2283514)
Procedure, shortened: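 Read-out is LIPC transcript level by TaqMan qRT-PCR, normalized to three housekeeping genes, after 48 h chemical treatment of human HepaRG liver cells. Curves span eight concentrations topping at 100 uM; activity in either direction scored relative to 0.5% DMSO.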

[13] = read-out: Lipoprotein lipase (LPL), LPL (gene 4023); test: LTEA_HepaRG_LPL: Life Technologies and Expression Analysis (LTEA) Assay for Lipoprotein lipase (LPL) using HepaRG (AID 2283515)
Procedure, shortened: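 Read-out is LPL transcript level by qRT-PCR, normalized to three housekeeping genes and fitted bidirectionally against the DMSO control. Human HepaRG cells received chemicals for 48 h at up to 100 uM.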

[14] = read-out: MicroRNA 122 (MIR122), gene 406906; test: LTEA_HepaRG_MIR122: Life Technologies and Expression Analysis (LTEA) Assay for MicroRNA 122 (MIR122) using HepaRG (AID 2283516); note: the transcript read is the microRNA miR-122
Procedure, shortened: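 Differentiated human HepaRG cells were exposed 48 h in serum-free induction medium to eight half-log concentrations (top 100 uM, 0.5% DMSO). Transcript level was measured by TaqMan qRT-PCR, normalized to ACTB, GAPDH and POLR2A, and fitted bidirectionally versus DMSO.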

[15] = read-out: matrix metalloproteinase-10 (MMP10), MMP10 (gene 4319); test: LTEA_HepaRG_MMP10: Life Technologies and Expression Analysis (LTEA) Assay for matrix metalloproteinase-10 (MMP10) using HepaRG (AID 2283517)
Procedure, shortened: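 Gain or loss of MMP10 mRNA is fitted relative to the 0.5% DMSO vehicle. The human hepatic line HepaRG receives a 48-hour serum-free exposure, in duplicate, with a maximum concentration of 100 uM.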

[16] = read-out: MYC, MYC (gene 4609); test: LTEA_HepaRG_MYC: Life Technologies and Expression Analysis (LTEA) Assay for MYC using HepaRG (AID 2283518)
Procedure, shortened: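 Differentiated HepaRG cells exposed 48 h in serum-free induction medium to 8 concentrations (top 100 uM, half-log steps; 0.5% DMSO), duplicate. MYC mRNA measured by Fluidigm qRT-PCR, normalized to ACTB, GAPDH, POLR2A; bidirectional fit versus DMSO.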

[17] = read-out: matrix metalloproteinase-3 (MMP3), MMP3 (gene 4314); test: LTEA_HepaRG_MMP3: Life Technologies and Expression Analysis (LTEA) Assay for matrix metalloproteinase-3 (MMP3) using HepaRG (AID 2283519)
Procedure, shortened: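 HepaRG, human; 48 h dosing, 8 conc. (max 100 uM, half-log), duplicate, 0.5% DMSO. Readout: MMP3 transcript by Fluidigm TaqMan qRT-PCR, ACTB/GAPDH/POLR2A-normalised. Gain or loss fitted vs DMSO.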

[18] = read-out: Paternally Expressed 10 (PEG10), PEG10 (gene 23089); test: LTEA_HepaRG_PEG10: Life Technologies and Expression Analysis (LTEA) Assay for Paternally Expressed 10 (PEG10) using HepaRG (AID 2283520)
Procedure, shortened: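 Differentiated HepaRG cells, plated 48 h then switched to serum-free induction medium, were exposed in duplicate for 48 h to eight half-log concentrations topping at 100 uM in 0.5% DMSO. PEG10 mRNA was quantified by TaqMan qRT-PCR, normalised to ACTB, GAPDH and POLR2A.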

[19] = read-out: Nuclear factor NF-kappa-B p105 subunit (Homo sapiens) (UniProt P19838); test: LTEA_HepaRG_NFKB1: Life Technologies and Expression Analysis (LTEA) Assay for Nuclear Factor Kappa B Subunit 1 (NFKB1) using HepaRG (AID 2283521)
Procedure, shortened: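 HepaRG, 48 h exposure; 8-pt half-log series from 100 uM in 0.5% DMSO; duplicates. Readout: NFKB1 mRNA by qRT-PCR (Fluidigm arrays), housekeeping-normalized. Gain/loss fit vs DMSO baseline.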

[20] = read-out: Potassium channel subfamily K member 1 (KCNK1), KCNK1 (gene 3775); test: LTEA_HepaRG_KCNK1: Life Technologies and Expression Analysis (LTEA) Assay for Potassium channel subfamily K member 1 (KCNK1) using HepaRG (AID 2283511)
Procedure, shortened: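 Gain or loss of KCNK1 mRNA is the read-out, quantified by qRT-PCR against three housekeeping genes after 48 h chemical treatment of human HepaRG liver cells. Concentrations ran from 100 uM downward in half-log steps, vehicle 0.5% DMSO.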

Measured: AC50

Sequence of Nuclear factor NF-kappa-B p105 subunit (Homo sapiens) (P19838 whole entry, looked up): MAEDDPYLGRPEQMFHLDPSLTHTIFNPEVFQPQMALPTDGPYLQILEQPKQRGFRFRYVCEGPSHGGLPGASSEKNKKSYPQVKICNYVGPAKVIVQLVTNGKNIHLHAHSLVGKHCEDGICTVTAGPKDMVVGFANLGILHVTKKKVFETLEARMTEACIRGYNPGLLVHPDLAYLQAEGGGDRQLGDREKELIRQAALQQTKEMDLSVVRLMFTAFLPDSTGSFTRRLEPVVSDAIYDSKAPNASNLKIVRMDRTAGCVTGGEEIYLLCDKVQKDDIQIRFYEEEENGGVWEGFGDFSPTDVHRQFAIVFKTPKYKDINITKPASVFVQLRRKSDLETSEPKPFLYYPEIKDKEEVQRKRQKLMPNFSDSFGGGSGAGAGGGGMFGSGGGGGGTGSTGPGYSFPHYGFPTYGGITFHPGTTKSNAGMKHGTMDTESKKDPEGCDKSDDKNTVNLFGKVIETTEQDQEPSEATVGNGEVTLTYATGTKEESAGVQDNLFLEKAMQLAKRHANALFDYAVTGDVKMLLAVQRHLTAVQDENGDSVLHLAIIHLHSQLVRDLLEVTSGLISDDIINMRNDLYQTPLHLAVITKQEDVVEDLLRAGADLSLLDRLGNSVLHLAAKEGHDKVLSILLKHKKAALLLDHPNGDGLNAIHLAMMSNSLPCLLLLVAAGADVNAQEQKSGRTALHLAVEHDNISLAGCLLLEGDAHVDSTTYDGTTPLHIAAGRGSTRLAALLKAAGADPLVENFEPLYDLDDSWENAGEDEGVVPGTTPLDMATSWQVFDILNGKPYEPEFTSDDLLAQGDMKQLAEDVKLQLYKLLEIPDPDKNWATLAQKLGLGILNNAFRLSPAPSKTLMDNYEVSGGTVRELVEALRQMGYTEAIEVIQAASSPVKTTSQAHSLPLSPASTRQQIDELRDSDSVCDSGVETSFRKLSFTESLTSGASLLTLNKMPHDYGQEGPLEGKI
Sequence of Hypoxia-inducible factor 1-alpha (Homo sapiens) (Q16665 whole entry, looked up): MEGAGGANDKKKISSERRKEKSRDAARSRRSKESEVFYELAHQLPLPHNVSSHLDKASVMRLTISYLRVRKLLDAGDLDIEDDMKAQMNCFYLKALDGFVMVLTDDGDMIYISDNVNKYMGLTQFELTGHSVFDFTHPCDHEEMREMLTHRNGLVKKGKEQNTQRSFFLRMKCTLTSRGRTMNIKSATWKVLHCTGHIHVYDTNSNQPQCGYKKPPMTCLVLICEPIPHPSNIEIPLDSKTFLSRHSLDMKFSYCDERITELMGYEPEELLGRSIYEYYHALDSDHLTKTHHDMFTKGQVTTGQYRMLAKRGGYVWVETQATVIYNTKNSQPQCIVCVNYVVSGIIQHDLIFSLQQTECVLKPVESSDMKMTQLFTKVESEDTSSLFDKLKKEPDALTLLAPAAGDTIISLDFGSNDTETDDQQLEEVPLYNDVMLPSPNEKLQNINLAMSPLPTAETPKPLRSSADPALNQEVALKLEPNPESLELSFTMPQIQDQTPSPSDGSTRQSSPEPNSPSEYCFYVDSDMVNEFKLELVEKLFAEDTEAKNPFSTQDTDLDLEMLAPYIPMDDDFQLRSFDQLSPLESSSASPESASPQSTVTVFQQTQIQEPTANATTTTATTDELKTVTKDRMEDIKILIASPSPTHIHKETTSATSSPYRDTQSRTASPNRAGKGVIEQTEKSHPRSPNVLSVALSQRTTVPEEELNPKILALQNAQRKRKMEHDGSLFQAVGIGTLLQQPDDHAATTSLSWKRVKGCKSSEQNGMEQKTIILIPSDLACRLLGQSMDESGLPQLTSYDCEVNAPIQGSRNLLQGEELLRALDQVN

c1ccc2c(c1)-c1cccc3cccc-2c13
active: [18] 50 µM
not listed: [20]
inactive: all other assays above

CCCSC(=O)N(CCC)CCC
not listed: [13] | [14] | [20]
inactive: all other assays above

ClCCOCCCl
not listed: [2] | [13] | [14]
inactive: all other assays above

CC(C)N(Cc1ccccc1)C(=O)C(C)(C)C
active: [5] 25.6 µM | [18] 28.8 µM
not listed: [7] | [13] | [20]
inactive: all other assays above
